# Source: PubChem BioAssay (NCI)
# The panel holds about 83,000 compounds, 20% with a hit somewhere; the sample as a whole holds those more often.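 Growth was measured after 48 h exposure to one concentration of compound in 96-well plates. Values under 10 count as active.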 Values without a mark were called inactive. Activity calls are given as the source filed them.
# Assays:
# Assay in all cases: NCI-60 one-dose screen, 48 h (100 = growth as untreated, 0 = no growth, -100 = all killed)
# SK-MEL-2 melanoma = conditions: 10 µM unless noted
# EKVX NSCLC = conditions: 10 µM unless noted
# SN12C renal = conditions: 10 µM unless noted
# UO-31 renal = conditions: 10 µM unless noted
# TK-10 renal = conditions: 10 µM unless noted
# ACHN renal = conditions: 10 µM unless noted
# A498 renal = conditions: 10 µM
# HL-60(TB) leukemia = conditions: 10 µM unless noted
# CCRF-CEM leukemia = conditions: 10 µM unless noted
SMILES,growth (SK-MEL-2 melanoma),growth (EKVX NSCLC),growth (SN12C renal),growth (UO-31 renal),growth (TK-10 renal),growth (ACHN renal),growth (A498 renal),growth (HL-60(TB) leukemia),growth (CCRF-CEM leukemia)
COC(=O)[C@@H](C)C[C@H](Cc1ccccc1)NC(=O)c1csc([C@@H](C[C@H](C(C)C)N(C)C(=O)[C@H](C)NC(=O)[C@H]2CCCN2C)OC(C)=O)n1,43.8%,69.8%,64.8%,71.8%,82.7%,68.6%,53.4%,-21.2% (active),18.7%
COC(=O)[C@@]1(C)CC[C@]2(C)CC[C@]3(C)C4=CC(=O)c5c(cc(O)c(O)c5C)[C@]4(C)CC[C@@]3(C)[C@@H]2C1,71.6%,71.7%,61.7%,50.6%,68.9%,53.3%,57.1%,38.4%,26.9%
CC(=O)O[C@H](C[C@H](C(C)C)N(C)C(=O)[C@@H](NC(=O)[C@H]1CCCCN1C)C(C)C)c1nc(C(=O)N[C@@H](Cc2ccccc2)C[C@H](C)C(=O)O)c(C)s1,61.5%,40.9%,34.6%,58.9%,36.9%,26.6%,-8.24% (active),-8.97% (active),10.8%
CC1=C(CCCNS(C)(=O)=O)C2=C(C)C3(CC3)[C@@](C)(O)C(=O)C2=C1,-44.7% (active),1.61% (active),8.84% (active),-32.6% (active),-14.9% (active),-23.6% (active),-43.2% (active),14%,90.9%
COC(=O)[C@@H](C)C[C@H](Cc1ccccc1)NC(=O)c1cccc([C@@H](C[C@H](C(C)C)N(C)C(=O)[C@@H](NC(=O)[C@H]2CCCCN2C)C(C)C)OC(C)=O)n1,26.4%,34.3%,17.1%,41.8%,58.7%,30.4%,-0.869% (active),-28.6% (active),7.41% (active)
COc1cc(C=Nc2cccc(Br)c2)ccc1N(CCCl)CCCl,91.2%,120%,84.5%,69.1%,92.9%,18.2%,120%,71.2%,63.5%
CCCCCSC1C2C(=O)C(Br)=CC13CCNc1c(O)c4c5c(c13)=[N+]2CCC=5C=N4 (stereo unspecified),-54.8% (active),-56.1% (active),-61.9% (active),-66.9% (active),-52.4% (active),-90.2% (active),12.2%,-40.8% (active),-13.5% (active)
Cn1cc(-c2csc(-c3cn(CCN4CCOCC4)c4ccccc34)n2)c2cccnc21,68.8%,55.1%,77.4%,34.9%,87.9%,63%,85.1%,36.1%,36.9%
Cn1cc(-c2csc(-c3cn(CCCCN4CCCCC4)c4ccc(F)cc34)n2)c2cccnc21,97.4%,89%,75.7%,20.6%,106%,54.6%,81.5%,-0.887% (active),-60.5% (active)
CC(=O)OC[C@]1(C)C=C2C(=O)[C@](C)(O)C3(CC3)C(C)=C2[C@H]1OC(=O)N(C)CCN(C)C(=O)OC(C)(C)C,-74.3% (active),-7.18% (active),14.2%,-48.5% (active),-8.19% (active),-8.88% (active),-10.8% (active),-37% (active),19.9%
COC(=O)CC12CC(NC(=O)c3csc([C@@H](C[C@H](C(C)C)N(C)C(=O)[C@@H](NC(=O)[C@H]4CCCCN4C)C(C)C)OC(C)=O)n3)(C1)C2,51.6%,38.6%,25.4%,55.2%,50.5%,17.2%,5.32% (active),-29.6% (active),13.6%
Clc1cccc(NCOOC2(OOCNc3cccc(Cl)c3)CCCCCC2)c1,92.4%,89%,95.4%,-47.3% (active),92.2%,80.5%,98.8%,78.8%,80.2%
N#C[Se]Cc1cc(-c2ccccc2)n(-c2ccc(S(N)(=O)=O)cc2)n1,-35.9% (active),-1.91% (active),6.49% (active),-25.6% (active),-29.7% (active),1.16% (active),-61.4% (active),-44.5% (active),-16.4% (active)
COc1ccc(C2=CC(c3ccc(OC)c(OC)c3)c3c(c4ccccc4oc3=O)O2)cc1OC (stereo unspecified),8.03% (active),30.4%,58.7%,21.8%,42%,52.7%,-3.43% (active),-59.9% (active),-6.1% (active)
